Reference: PubChem BioAssay (NCI)
Compounds without any hit were thinned out: in the full panel of roughly 83,000, 20% have a hit.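 Growth was measured after 48 h exposure to one concentration of compound in 96-well plates. Values under 10 count as active.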 Activity calls are given as the source filed them.

Tested on: IGROV1 ovarian
Test: NCI-60 one-dose screen, 48 h (100 = growth as untreated, 0 = no growth, -100 = all killed)
Conditions: 10 µM unless noted

SMILES | growth
FC(F)(F)c1cccc(-c2nnn(Cc3cc(-c4cccc(Cl)c4)no3)n2)c1 | 104% (inactive)
O=C(c1ccc(F)cc1)C1CCN(CCn2c(=O)[nH]c3ccccc3c2=O)CC1 | 111% (inactive)
Cc1ccc(C2(C)NC(=O)N(CC(=O)Nc3cccc(C)c3)C2=O)cc1 (centres undefined) | 105% (inactive)
COc1ccc(C(=O)C2OC3=C(C(=O)CC(C)(C)C3)C2c2cccc(Oc3ccccc3)c2)cc1 (centres undefined) | 95.9% (inactive)
CC1(C)C2=C(C(=O)N1Cc1ccccc1)C(c1ccco1)N(C(=O)C1CCC1)CCN2 (centres undefined) | 103% (inactive)
COc1ccc(Nc2nccc(Nc3ccc4[nH]ncc4c3)n2)cc1 | 50.6% (inactive)
Cc1nn(-c2ccccc2)c(Oc2ccccc2)c1/C=N/NC(=O)Cn1c(=O)sc2ccccc21 | 54.4% (inactive)
CCN1C(=O)N(CC)C2C1NC(=S)N2/N=C/C=C/c1cccs1 (centres undefined) | 24.5% (inactive)
O=C(Nc1ncc(Cc2ccc(Cl)cc2)s1)c1ccc2c(c1)OCCO2 | 22.3% (inactive)
C#Cc1ccc(NC(=O)Cc2ccc(/C=C/C(=O)c3nccn3C)cc2)cc1 | 52.8% (inactive)
CN(C)CCOc1nc2c3cc([N+](=O)[O-])ccc3nn2c2ccccc12 | 29.8% (inactive)
CCN(CC)CCCC(Nc1c2ccc(Cl)cc2nc2ccc(OC)cc12)c1ccncc1 (centres undefined) | 75.7% (inactive)
CCOC(=O)c1cnc2sc(-c3ccc(OC)cc3)nc2c1Cl | 102% (inactive)
COc1ccc2c(O)cc3c(c2c1)[C@H](CCl)CN3C(=O)c1cc2cc(NC(=O)CCN3CCOCC3)ccc2[se]1 | -60.1% (active)
